The entries come from a sample that favours hits as a whole.
Tgondii IFNg: T. gondii growth inhibition with IFN-gamma, primary screen, cell-based | Toxoplasma gondii growth in IFN-gamma-treated host cells; active compounds read low | activity change, negative = inhibition, % (concentration not given with the values) | 69,000 compounds, 3.8% hits | AID 1259416, 2018; in the data active = activity change below about -70%, passing the limit was not always enough;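 note: host cells are HeLa cells infected with Toxoplasma gondii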
Numbers stand for hits; - = inactive; ! = a repeat was not active.

SMILES	Tgondii IFNg
O=C(CCn1nnc(-c2ccccc2)n1)N1CCCC(N2CCCC2=O)C1 (stereo not drawn)	-
Cc1cc(=O)oc2c(O)c(O)ccc12	-
Cc1cccc(CN2CCCC3(CCN(c4cncnc4)C3=O)C2)n1 (stereo not drawn)	-
CC(C)N(C)Cc1ncn2c1CN(C(=O)c1ccncc1)CCC2	-
C[C@@H]1CC=CC[C@@H](c2ccccc2)NC(=O)[C@@H](C)N(C)C(=O)c2ccccc2O1 (mixture of isomers)	-
COCCC(=O)c1c2c(-c3ccccc3)ncnc2n2ccccc12	-
O=C(NC1CCCCCC1)c1nc(Nc2ccc(F)cc2)c2ccccc2n1	-
CCN1C(=O)CCc2cc(NC(=O)C3CCCC3)ccc21	-
c1cc(C2CCN(c3ncnc4c3CCNC4)CC2)ccn1	-
CCOc1ccc(CC(=O)NCCc2sc(-c3cccc(F)c3)nc2C)cc1	-
Cn1ccc(NC(=O)NC(=O)c2c(F)cccc2F)n1	-
CCCN(CC)C(=O)c1ccc2onc(-c3coc(C4CC4)n3)c2c1	-
COc1cccc(-n2c(=O)c(C(=O)NC3CCCCCC3)c(O)c3cccnc32)c1	-113
COC(=O)c1sc(S(C)(=O)=O)c(C#N)c1-c1cc(C(C)(C)C)oc1C	-
C=CCOCC1c2c(ncn2C(C)C)CCN1C(=O)C1CC1 (stereo not drawn)	-
COc1ccc(C2N(c3ccc(C)cc3)CCN2c2ccc(C)cc2)cc1OC	-
CC1(C)NC(=O)N(CC(O)CN2C(=O)c3ccccc3C2=O)C1=O (stereo not drawn)	-
CC(=O)Nc1cccc(-c2ccccc2-c2nnc(C)s2)c1	-
Nc1cc(N)nc(SCc2noc(-c3ccc(Cl)cc3)n2)n1	-
C=CCN1C(=O)CCC12CCN(Cc1c(C)noc1C)CC2	-
c1ccc(-c2nc3ccccc3nc2-c2cccc3ccccc23)cc1	-
COc1ccccc1OCC(=O)n1nc(N)c2c(C(F)(F)F)cc(C)nc21	-
Cc1ccc(CN2CCC(CNC(=O)Cn3c4ccccc4c4cnn(C)c(=O)c43)C2)cc1 (stereo not drawn)	-
CCOc1ccc(Nc2nc(-c3nnc(-c4cccc(C)c4)o3)nc3ccccc23)cc1	-
CN(C)CCN1C2(CCN(C(=O)Cc3cccnc3)C2)c2ccccc2S1(=O)=O (stereo not drawn)	-
SMILES	Tgondii IFNg
Cc1ccc(OC(=O)c2c(-c3ccccc3)nnc3ccccc23)cc1	-106
CC(C)Cn1cncc1CNC1CCCNC1 (stereo not drawn)	-
C#C[C@]1(O)CCC2C3CCC4=C(CCC(=O)C4)C3CC[C@@]21C (stereo partly drawn)	-80.0
COC(=O)c1c(NCC(C)O)c2cc(F)ccc2[nH]c1=O (stereo not drawn)	-
O=S(=O)(c1ccc(F)cc1)N1CCc2nc(-c3ccccc3)sc2C1	-
Cc1nn(C)c(C)c1CNC(=O)Nc1csc2ccccc12	-
COc1ccc(-c2nc3c(s2)CN(S(=O)(=O)c2ccc(Cl)cc2)CC3)cc1	-
CC(C)CN1C[C@]23CN(C(=O)c4cn(C)c5ccccc45)C[C@@H](C[C@H]2S1(=O)=O)O3	-
CCOC(=O)CC1C(=O)NCCN1C(=O)OC(C)(C)C (stereo not drawn)	-
CCOc1ccc(-c2nc(Cc3noc(-c4ccccc4)n3)c(C)o2)cc1	-
CN1CCN(CC#N)C2(CCN(C(=O)c3ccc[nH]3)C2)C1=O (stereo not drawn)	-
c1ccc2nc3c(cc(N4CCOCC4)c4ccccc43)nc2c1	-104
C[C@H]1[C@@H](O)O[C@@H]2O[C@@]3(C)CC[C@H]4[C@H](C)CC[C@@H]1[C@@]24OO3	-94.3
CC(C)OCc1ncn2c1CN(C(=O)NCc1ccccc1)CCC2	-
Cc1ccc(C(=O)NCCc2csc(-c3ccc(F)cc3)n2)cc1	-
CCCCCN1CCCC12CCN(C(=O)c1cscn1)C2 (stereo not drawn)	-
COCCN1CCC(c2nnc3ccc(C(=O)NCCc4ccncc4)cn23)C1 (stereo not drawn)	-
CC(C)c1ccc(C(NC(=O)CCc2ccccc2)c2ccc3cccnc3c2O)cc1 (stereo not drawn)	-102.0
O=C(N/N=C/c1ccccc1O)c1ccccc1O	-83
O=C(Cc1ccc(F)cc1)NCCc1csc(-c2ccc(F)cc2)n1	-
CCN(CC)C(=O)C1Cn2ccnc2C2(CCN(C(=O)c3cccn3C)CC2)O1 (stereo not drawn)	-
CC(=O)N(c1ccc(NS(=O)(=O)c2cccs2)cn1)S(=O)(=O)c1cccs1	-102
OCCn1cc(-c2ccc3c(c2)CC/C3=N\O)c(-c2ccncc2)n1	-78!
CC(C)c1nc(-c2cc(C(=O)Cc3ccccn3)c3ccccn23)cs1	-
